Settings in all cases: mRNA level, 48 h; actives raise or lower the signal
Read-out in experiment [1]: Potassium channel subfamily K member 1 (KCNK1), KCNK1 (gene 3775)
Briefly: LTEA_HepaRG_KCNK1: Life Technologies and Expression Analysis (LTEA) Assay for Potassium channel subfamily K member 1 (KCNK1) using HepaRG (AID 2283511). An outline of the steps: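 HepaRG, 48 h exposure, 8-pt half-log series top 100 uM, 0.5% DMSO vehicle, duplicates. Readout: KCNK1 transcript by qRT-PCR (Fluidigm array), housekeeping-normalized; bidirectional curve fit relative to DMSO baseline.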

Read-out in experiment [2]: Keratin 19 (KRT19), KRT19 (gene 3880)
Briefly: LTEA_HepaRG_KRT19: Life Technologies and Expression Analysis (LTEA) Assay for Keratin 19 (KRT19) using HepaRG (AID 2283512). An outline of the steps: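 KRT19 transcript measured by TaqMan qRT-PCR, referenced to three housekeeping genes, after HepaRG cells received test chemicals for 48 h. Eight half-log concentrations, top 100 uM, 0.5% DMSO vehicle; increases and decreases both fitted.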

Read-out in experiment [3]: JUN Transcription Factor, JUN (gene 3725)
Nature of the experiment: LTEA_HepaRG_JUN: Life Technologies and Expression Analysis (LTEA) Assay for JUN Transcription Factor using HepaRG (AID 2283513). An outline of the steps: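 HepaRG, 48 h exposure, 8-pt half-log series top 100 uM, 0.5% DMSO, duplicate. JUN mRNA by qRT-PCR (Fluidigm), housekeeping-normalized (ACTB/GAPDH/POLR2A); bidirectional curve fit vs DMSO baseline.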

Read-out in experiment [4]: Lipase C (LIPC), LIPC (gene 3990)
Nature of the experiment: LTEA_HepaRG_LIPC: Life Technologies and Expression Analysis (LTEA) Assay for Lipase C (LIPC) using HepaRG (AID 2283514). An outline of the steps: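 HepaRG, 48 h exposure, 8-pt half-log series from 100 uM in 0.5% DMSO, duplicates. Readout: LIPC mRNA by Fluidigm qRT-PCR, housekeeping-normalized (ACTB/GAPDH/POLR2A). Gain or loss fitted bidirectionally against DMSO baseline.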

Read-out in experiment [5]: Lipoprotein lipase (LPL), LPL (gene 4023)
Nature of the experiment: LTEA_HepaRG_LPL: Life Technologies and Expression Analysis (LTEA) Assay for Lipoprotein lipase (LPL) using HepaRG (AID 2283515). An outline of the steps: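 HepaRG, 48 h exposure, 8-pt half-log dilutions from 100 uM, 0.5% DMSO vehicle, duplicates; qRT-PCR (Fluidigm array) of LPL mRNA vs housekeeping genes; bidirectional curve fit relative to DMSO baseline.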

Read-out in experiment [6]: MicroRNA 122 (MIR122), gene 406906
Briefly: LTEA_HepaRG_MIR122: Life Technologies and Expression Analysis (LTEA) Assay for MicroRNA 122 (MIR122) using HepaRG (AID 2283516). Also: the transcript read is the microRNA miR-122. The gist of the method:
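qRT-PCR read-out (TaqMan, Fluidigm array), normalized to three housekeeping genes; HepaRG cells dosed 48 h at 8 concentrations up to 100 uM in 0.5% DMSO, duplicate; gain or loss fitted against DMSO baseline.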

Read-out in experiment [7]: matrix metalloproteinase-10 (MMP10), MMP10 (gene 4319)
Nature of the experiment: LTEA_HepaRG_MMP10: Life Technologies and Expression Analysis (LTEA) Assay for matrix metalloproteinase-10 (MMP10) using HepaRG (AID 2283517). An outline of the steps:
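Transcript levels come from Fluidigm qRT-PCR normalized to three housekeeping genes, with curves fitted bidirectionally against 0.5% DMSO. Human HepaRG cells were dosed for 48 hours at concentrations up to 100 uM.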

Read-out in experiment [8]: MYC, MYC (gene 4609)
Nature of the experiment: LTEA_HepaRG_MYC: Life Technologies and Expression Analysis (LTEA) Assay for MYC using HepaRG (AID 2283518). The gist of the method: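 MYC transcript changes, up or down relative to 0.5% DMSO, from TaqMan qRT-PCR normalized to three housekeeping genes. Human HepaRG cultures received chemicals for 48 h at eight half-log concentrations up to 100 uM, in duplicate.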

Read-out in experiment [9]: matrix metalloproteinase-3 (MMP3), MMP3 (gene 4314)
Nature of the experiment: LTEA_HepaRG_MMP3: Life Technologies and Expression Analysis (LTEA) Assay for matrix metalloproteinase-3 (MMP3) using HepaRG (AID 2283519). The gist of the method:
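qRT-PCR read-out of MMP3 mRNA (normalised to three housekeeping genes) in HepaRG liver cells after 48 h chemical exposure; 8-point half-log series, top 100 uM, 0.5% DMSO vehicle. Bidirectional curve fitting against DMSO baseline.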

Read-out in experiment [10]: Paternally Expressed 10 (PEG10), PEG10 (gene 23089)
Nature of the experiment: LTEA_HepaRG_PEG10: Life Technologies and Expression Analysis (LTEA) Assay for Paternally Expressed 10 (PEG10) using HepaRG (AID 2283520).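 As to AC50: differentiated HepaRG human liver cells in serum-free induction medium with 0.5% DMSO; PEG10 transcript by qRT-PCR normalised to ACTB GAPDH and POLR2A.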 An outline of the steps: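 qRT-PCR read-out: PEG10 mRNA normalised to three housekeeping genes, fitted bidirectionally against 0.5% DMSO vehicle. HepaRG cells received test chemicals for 48 h in serum-free induction medium, 8 points, top 100 uM, half-log steps.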

Results on 16 molecules are retold here after PubChem BioAssay (EPA / NIEHS).

Calls of active or inactive are those of the source. The calls were made as follows: active = hit-call score of the fitted dose curve at least 0.9, where 1 is the maximum; inactive = score below 0.9.

By AC50 is commonly meant the concentration at which the activity in the assay is half-maximal.

In the case of `O=C(NO)C1(NS(=O)(=O)c2ccc(Oc3ccc(F)cc3)cc2)CCOCC1`, the molecule was classed as inactive in experiment [1], in experiment [3], in experiment [4], in experiment [6], in experiment [7] and in experiment [9]. Further, the AC50 in experiment [2] is 71.4 µM (active); in [5] it was 76.6 µM (active); in experiment [8], 78.5 µM (active); in experiment [10], 68.4 µM (active).
In the case of `CCCCCCCC1CCC(=O)O1` (stereo not given), the molecule was called inactive in [1], in experiment [2], in experiment [3], in [4], in experiment [6] and in [7]. The molecule was classed as inactive in experiment [8], in [9] and in experiment [10].
For `O=C(O)c1cccc(C[C@@H]2COc3ccc(OCc4nc5cc(F)ccc5s4)cc3[C@@H]2O)c1`, the result in [1], in experiment [3], in experiment [4], in experiment [5], in experiment [6] and in experiment [7] was inactive. Further, the molecule was called inactive in [8] and in [9]. Further, in experiment [10], the half-maximal activity concentration (AC50) is 50 µM (active).
Take `c1ccc2c(c1)-c1cccc3c1c-2cc1ccccc13`: the call in experiment [1], in experiment [3], in experiment [7] and in experiment [9] was inactive. The AC50 in experiment [2] was 1.4 µM (active); in experiment [4], 13.3 µM (active); in experiment [5], 5.49 µM (active); in experiment [6] it was 19.6 µM (active); in experiment [8], 2.06 µM (active); in experiment [10], 8.43 µM (active).
With `CNC(C)=O`, the molecule was called inactive in experiment [1], in experiment [2], in experiment [3], in experiment [4], in [5] and in [6]. Besides, the molecule was classed as inactive in [7], in experiment [8], in experiment [9] and in experiment [10].
For the molecule `COS(C)(=O)=O`, the call in experiment [1], in [2], in experiment [3], in [4], in experiment [6] and in [7] was inactive. Moreover, the result in experiment [8], in experiment [9] and in experiment [10] was inactive.
As to `Cc1nc(-c2ccccn2)ncc1C(=O)Nn1cc(C)c2cc(F)ccc21`, the outcome in experiment [1], in experiment [2], in experiment [3], in experiment [5], in experiment [7] and in experiment [8] was inactive. For the same molecule, in [9], the molecule was classed as inactive. Further, the AC50 is 50 µM (active) in experiment [4], 50 µM (active) in experiment [6] and 34.2 µM (active) in experiment [10].
Consider `Nc1ccn([C@@H]2O[C@H](CO)[C@@H](O)[C@@H]2O)c(=O)n1`, for which the result in experiment [1], in [2], in experiment [3], in [4], in experiment [6] and in experiment [7] was inactive. The molecule was classed as inactive in experiment [8], in experiment [9] and in experiment [10].
Turning to `Cn1c(=O)c2[nH]cnc2n(C)c1=O`, the molecule was called inactive in experiment [1], in experiment [2], in [3], in experiment [4], in [6] and in [7]. In addition, the outcome in experiment [8], in experiment [9] and in experiment [10] was inactive.
For the molecule `C[C@]12C=CC(=O)C=C1CC[C@H]1[C@@H]3C[C@@H](O)[C@](O)(C(=O)CO)[C@@]3(C)C[C@H](O)[C@@]12F`, the result in experiment [1], in experiment [2], in experiment [3], in experiment [4], in [6] and in [7] was inactive. The molecule was called inactive in experiment [8], in experiment [9] and in [10].
Take `CCCCCOC(C)=O`: the outcome in experiment [1], in experiment [2], in [3], in experiment [4], in [6] and in experiment [7] was inactive. Further, the outcome in experiment [8], in experiment [9] and in experiment [10] was inactive.
In the case of `CC(C)CCCCCCOC(=O)C1CCCCC1C(=O)OCCCCCCC(C)C` (stereo not given), the molecule was classed as inactive in experiment [1], in experiment [2], in [3], in experiment [4], in experiment [6] and in experiment [7]. The result in [8], in experiment [9] and in experiment [10] was inactive.
On to `OC(Cn1cncn1)(Cn1cncn1)c1ccc(F)cc1F`, for which the outcome in [1], in experiment [2], in experiment [3], in experiment [4], in [5] and in [6] was inactive. Further, the molecule was classed as inactive in experiment [7], in experiment [8], in experiment [9] and in experiment [10].
With `COCc1nnc(-c2ccc[n+]([O-])c2)n1-c1c(Cl)c(Cl)cc2[nH]c(=O)c(=O)[nH]c12`, the result in experiment [1], in experiment [2], in experiment [3], in experiment [4], in [5] and in experiment [6] was inactive. For the same molecule, the result in [7], in experiment [8], in [9] and in experiment [10] was inactive.
With `O=c1[nH]cnc2c1ncn2[C@H]1CC[C@@H](CO)O1`, the molecule was classed as inactive in experiment [1], in experiment [2], in experiment [3], in [4], in experiment [6] and in [7]. Also, the call in experiment [8], in experiment [9] and in experiment [10] was inactive.
For `CCN(CC)C(=S)SSC(=S)N(CC)CC`, the molecule was classed as inactive in experiment [1], in experiment [2], in experiment [3], in [4], in experiment [6] and in experiment [7]. Besides, the call in experiment [8], in experiment [9] and in [10] was inactive.
